Molecules are shown by their SMILES. Calls of active or inactive are those of the source. How the source made its calls: active means hit-call score of the fitted dose curve at least 0.9, where 1 is the maximum; inactive means score below 0.9.

Chain of human Thyroid Hormone Receptor Alpha (TRa) Agonism, THRA (gene 7067) (P10827 whole entry, looked up): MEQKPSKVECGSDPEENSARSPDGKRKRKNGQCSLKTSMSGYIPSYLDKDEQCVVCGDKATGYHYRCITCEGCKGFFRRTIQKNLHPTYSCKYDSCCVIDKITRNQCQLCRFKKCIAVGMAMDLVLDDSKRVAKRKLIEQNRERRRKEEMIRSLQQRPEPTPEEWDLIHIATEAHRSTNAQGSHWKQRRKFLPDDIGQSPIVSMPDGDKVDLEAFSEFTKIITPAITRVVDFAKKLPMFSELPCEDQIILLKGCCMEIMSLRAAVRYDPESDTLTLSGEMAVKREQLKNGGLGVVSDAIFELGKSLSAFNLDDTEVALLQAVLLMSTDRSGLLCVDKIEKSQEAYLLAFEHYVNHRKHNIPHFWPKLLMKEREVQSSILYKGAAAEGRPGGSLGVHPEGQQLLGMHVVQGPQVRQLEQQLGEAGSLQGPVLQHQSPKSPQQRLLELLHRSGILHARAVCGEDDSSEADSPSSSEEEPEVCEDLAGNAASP

For the experiment, the target named is human Thyroid Hormone Receptor Alpha (TRa) Agonism, THRA (gene 7067) (UniProt P10827). Briefly: ERF_TW_NR_COA_hTHRA: Eurofins (ERF) Nuclear Receptor (NR) Functional Coactivator Assay for human Thyroid Hormone Receptor Alpha (TRa) Agonism. On the procedure:
ERF_TW_NR_COA_hTHRA is a biochemical, single-readout assay that uses extracted gene-proteins in a cell-free assay. Measurements were taken 0.5 hour after chemical dosing in a 96-well plate. See TRalpha Human Thyroid Hormone NHR Functional Agonist Coactivator Assay, Panlabs.ERF_TW_NR_COA_hTHRA is an assay component calculated from the ERF_TW_NR_COA_hTHRA assay. It is designed to measure TR-FRET using a type of inducible reporter as detected by fluorescence intensity of 7-hydroxy-coumarin with FRET: TR-FRET technology.Data from the assay component ERF_TW_NR_COA_hTHRA_Agonist was analyzed at the assay endpoint, ERF_TW_NR_COA_hTHRA_Agonist, in the positive analysis fitting direction relative to DMSO as the negative control and baseline of activity. Using a type of agonist, gain-of-signal activity can be used to understand changes in protein-protein interaction as they relate to gene THRA. […]
Test compound and/or vehicle is incubated with the 0.25 nM TR alpha LBD-GST and coactivator peptide for 30 minutes at RT. Determination of the amount of complex formed is read spectrofluorimetrically (excitation: 337 nm, emission: 520/490 nm). Test compound-induced increase of fluorescence by 50 percent or more relative to the 0.1 uM T3 response indicates possible TR alpha receptor agonist activity.
On to `COc1cc(CCC(=O)CC(=O)CCc2ccc(O)c(OC)c2)ccc1O`, for which the call was inactive.
In the case of `O=C(/C=C/c1ccc(O)cc1)CC(=O)/C=C/c1ccc(O)cc1`, the outcome was inactive.

The record behind these values is PubChem BioAssay AID2284197 (EPA ToxCast).
